Entries with a potency or affinity are not part of this list.
Experiments:
[1] = test system: Staphylococcus aureus; details: Concentration 32 ug.mL-1;; ASSAY_TEST Inhibition of Bacterial Growth; detection method Absorption (OD600); MEDIA CAMHB; plate type 384well; NBS; CORNING #3640; time 18 hr
[2] = test system: Escherichia coli; details: Concentration 32 ug.mL-1;; ASSAY_TEST Inhibition of Bacterial Growth; detection method Absorption (OD600); MEDIA CAMHB; plate type 384well; NBS; CORNING #3640; time 18 hr

Compound	Inhibition [1]	Inhibition [2]
Cc1nnc2ccc(S(=O)(=O)N(CC(=O)OC(C)(C)C)c3ccc4c(c3)OCO4)cn12	2.93%	-7.09%
N#CCSc1nnc2c(=O)n(-c3ccc(Br)cc3)ccn12	14.93%	-0.38%
Cc1cc2nn(CC(=O)Nc3ccc(F)cc3)c(=O)n2c(Nc2ccccc2C)n1	11.27%	1.51%
Cc1cc(C)cc(Nc2nc(C)cc3nn(CC(=O)NCc4ccco4)c(=O)n23)c1	4.89%	-6.71%
NC(=O)C1CCN(C(=O)CCc2nnc3c(N4CCCCC4)nc4ccccc4n23)CC1	14.39%	0.84%
N#CCn1nc2n(CCC(=O)NC3CCCCC3)c(=O)c3ccccc3n2c1=O	8.56%	0.43%
O=C(NCc1ccccc1)c1ccc2nn(CC(=O)N3CCN(c4ccccc4F)CC3)c(=O)n2c1	3.54%	-3.36%
COc1ccc(N2CCN(C(=O)Cn3nc4ccc(-c5ccccc5)nn4c3=O)CC2)cc1	15.35%	1.42%
CSc1ccc(CNC(=O)CCc2nnc3c(N4CCCCC4)nc4ccccc4n23)cc1	14.53%	2%
CC(C)(C)NC(=O)Cn1nc2n(Cc3cccs3)c(=O)c3sccc3n2c1=O	-26.19%	-5.05%
CCCCn1c(=O)c2sccc2n2c(=O)n(CC(=O)NC(C)CC)nc12 (centres undefined)	-5.96%	-9.68%
Cc1ccc(Oc2nccn3c(=O)n(CC(=O)NCc4ccccc4Cl)nc23)cc1	12.36%	-4.03%

From ChEMBL document CHEMBL4513146, “CO-ADD screening of Karazin Kharkiv National University (Ukraine) compounds”
